High-throughput results deposited in PubChem by National Center for Advancing Translational Sciences (NCATS).
HT1080-NT tox: qHTS for induction of synthetic lethality in tumor cells producing 2HG: qHTS for the HT-1080-NT fibrosarcoma cell line; HT-1080-NT fibrosarcoma viability, CellTiter-Glo ATP luminescence, 48 h; Potency, µM (series often up to 46.1 µM), for inactives: at the highest dose activity, negative = less viability, usual class: cytotoxic; actives 1.6% (n = 360,000);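 further: NT is the 2HG producing partner of a matched IDH1 knockdown line; potency means the concentration at half of the fitted maximal effect; 0% = DMSO-treated cells and -100% = media-only wells without cells; nearly all actives have a fitted effect of over 55% in size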
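Luminescent CellTiter-Glo readout after 48 hours of compound exposure at 37 degrees C defined viability of HT-1080-NT cells. Activity was normalized to DMSO wells and cell-free media wells; concentration-response curves were fitted and assigned curve classes.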
KB-3-1 tox: qHTS assay for MDR1-selective chemotherapeutics: Primary screen using the parental adenocarcinoma cell KB-3-1; KB-3-1 viability, CellTiter-Glo ATP luminescence, 72 h; Potency, µM (doses to about 46.1 µM), actives largely listed as cytotoxic; actives 1.4% (n = 400,000); AID 1347075, 2019; further: potency means the concentration at half of the fitted maximal effect; nearly all actives have a fitted effect of over 60% in size
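Parental KB-3-1 adenocarcinoma cells in phenol-red-free DMEM with 10% FBS were pin-treated with compounds at several concentrations, incubated 72 h at 37 °C, and viability read by CellTiter-Glo luminescence; concentration-effect curves were fitted after normalization.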
KB-V1 MDR tox: qHTS assay for MDR1-selective chemotherapeutics: Primary screen using the drug-selected MDR subline cells KB-V1. Potency, µM (highest dose often 46.1 µM), actives largely listed as cytotoxic. KB-V1 MDR cells viability, CellTiter-Glo, 72 h. actives 3.4% (n = 400,000); further: potency means the concentration at half of the fitted maximal effect; nearly all actives have a fitted effect of over 60% in size
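KB-V1 MDR subline cells in DMEM (phenol-red free, 10% FBS) exposed to compounds in qHTS concentration series for 72 h at 37 degrees C. Viability read by CellTiter-Glo luminescence; concentration-effect curves fitted after normalization and correction.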
HT1080 IDH1KD tx: qHTS for induction of synthetic lethality in tumor cells producing 2HG: qHTS for the HT-1080-IDH1KD cell line; actives 2% (n = 360,000); HT-1080 IDH1 knockdown viability, ATP luminescence, 48 h; Potency, µM (titrated, usually from 46.1 µM), for inactives: top-dose activity, negative = toxicity, most hits filed as cytotoxic;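 further: potency means the concentration at half of the fitted maximal effect; 0% = DMSO wells and -100% = cell-free medium wells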
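HT-1080-IDH1KD cells (IDH1 knocked down), 750/well in RPMI with 5% FBS, treated with compound 48 h at 37 degrees C. Viability by CellTiter-Glo luminescence, normalised to DMSO and no-cell wells; concentration-response curves classed.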
IL1B secr inh: qHTS for Inhibitors of Inflammasome Signaling: IL-1-beta AlphaLISA Primary Screen; THP-1 LPS/ATP IL-1B secretion, AlphaLISA, 16 h; hits give low values; activity change, % at 57.5 µM; actives 4.7% (n = 360,000); in the data active means activity change below about -50%; inconclusive means mostly about -30% to -49%
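THP-1 cells pretreated 1 hr with compounds (up to 57.5 uM final), then stimulated with LPS (250 ng/mL final) plus ATP (1.25 mM final); secreted IL-1B measured by AlphaLISA after 16 hr, decreased signal indicating inhibition.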
Starred values were filed as active, the others as inactive; i = inactive; u = inconclusive; x = no result given. An excerpt weighted towards active compounds, which were near 8.8% of everything screened. Unless noted, the call rests on the fitted dose curve; in most records, active means well fitted curve in the direction sought with a large enough effect; inconclusive means small, poorly fitted or top-dose-only effect, or another doubt; inactive means no such curve, though single readings can be large; an effect the other way counts as inactive or inconclusive. Unless noted, on the % scale 0 is the no-effect control and ±100 the full control effect.

SMILES | HT1080-NT tox | KB-3-1 tox | KB-V1 MDR tox | HT1080 IDH1KD tx | IL1B secr inh
O=[N+]([O-])c1ccc(C2CCCC/C2=N\OCc2cccc(F)c2)c([N+](=O)[O-])c1 (stereo not given) | -6.3% | i | 10.3µM* | -3.4% | -18.3
Cc1nccn1-c1c([N+](=O)[O-])c(=O)n(C)c2ccccc12 | -13.8% | i | i | -20.7% | -91.6*
COc1ccccc1CNC(=O)CCCN1C(=O)CSc2c1c(C)nn2-c1ccccc1 | x | i | i | x | x
CCc1nn(CC(=O)NCc2ccco2)c(=O)c2cc3c(OC)cccc3n12 | x | i | i | x | x
CC(C)NC(=O)c1onc(CSc2ccc(Cl)cc2)c1C(=O)NC(C)C | 6.2% | i | u | 3.7% | u
O=C1C(=Cc2ccco2)CCC1=Cc1ccco1 | 0.6% | i | i | 2.8% | -51.0*
CCOC(=O)C(C)Sc1cc(CS(=O)(=O)c2ccccc2)nc(-c2ccccc2)n1 (stereo not given) | -5.0% | i | 20.6µM* | 0.3% | 21.5
O=S(=O)(Nc1nc(CN2CCOCC2)nc2sc3c(c12)CCCC3)c1cc(F)ccc1F | -5.2% | i | 10.3µM* | -0.8% | 29.2
CCOC(=O)c1ccc(NC(=O)c2cn(-c3ccccc3)nc2-c2ccc(OC)c(OC)c2)cc1 | x | i | i | x | x
Cc1cccc(C)c1NS(=O)(=O)c1ccc(-c2cnc(C3CC3)o2)cc1 | 0.082µM* | 0.0231µM* | 0.731µM* | 0.164µM* | 49.6
COc1cccc(-c2csc(N3CCN(CC(=O)NNC(=O)c4ccc(Cl)cc4)CC3)n2)c1 | u | i | u | 11.2µM* | 0.0
CCCn1c(N)c(N(CCOC)C(=O)c2cc(S(=O)(=O)N3CCCCCC3)ccc2OC)c(=O)[nH]c1=O | 7.2% | i | i | 22.0% | 9.0
CCOc1ccccc1NC(=O)Cn1c(=O)n(-c2ccccc2)c(=O)c2oc3ccccc3c21 | 10.0% | i | u | 3.1% | 16.8
CCCCCC(=O)N1C[C@@H](n2cc(-c3ccc(F)cc3)nn2)[C@H](O)C[C@@H]1c1ccc(OC)cc1 | 18.4µM* | i | i | u | -29.3
O=C(CNC(=O)c1ccccc1F)OCc1nc2ccc(Cl)cc2n1CCO | -2.7% | i | i | 1.3% | 6.7
CC(C)Cn1c(=O)c(C(=O)Nc2ccncc2)c(O)c2ccccc21 | -3.4% | 7.31µM* | i | 0.0% | 0.0
COc1ccc(-c2nc(CN3CCN(c4cc(C)nc(C)c4)CC3)c(C)o2)c2ccccc12 | 13µM* | u | i | 14.6µM* | -105.3*
Cc1ccc2occ(C(c3nnnn3C3CCCC3)N3CCN(C(=O)c4ccco4)CC3)c(=O)c2c1 (stereo not given) | -26.2% | i | i | u | -64.1*
CCN(c1ccc(NC(=O)COC(=O)C(C)N=C2NS(=O)(=O)c3ccccc32)cc1)C(C)C (stereo not given) | 2.0% | i | u | -8.0% | u
CCCCNc1nc2ccccc2n1CC(=O)Nc1c(C)cccc1CC | -3.1% | i | u | -10.1% | 0.0
CCNC(=O)C(=O)NCC1CCCN1S(=O)(=O)c1cccs1 (stereo not given) | 5.9% | i | i | 8.5% | 17.3
NC(Cc1ccc(C(F)(F)F)cc1)c1csc(Nc2ccc(C(=O)NCc3ccco3)cn2)n1 (stereo not given) | 11.6µM* | u | i | 7.31µM* | -13.2
CCOC(=O)N1CCN(C(=O)CN(c2cccc(Cl)c2)S(=O)(=O)c2ccccc2)CC1 | x | i | i | x | x
CSc1nc(N(C)NC(=O)c2ccc(Cl)cc2)c2ccccc2n1 | 0.731µM* | 0.581µM* | 2.91µM* | u | 0.0
Cc1ncoc1C(=O)N1CCc2c([nH]c3ccccc23)C1C1CCCCC1 (stereo not given) | -21.2% | i | i | -16.5% | -7.2
